Compounds without any hit were thinned out: in the full panel of roughly 83,000, 20% have a hit.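 Growth was measured after 48 h exposure to one concentration of compound in 96-well plates. Values under 10 count as active.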 A number with no mark means an inactive call. Active and inactive are the calls of the source.
Columns and labels:
Assay in all cases: NCI-60 one-dose screen, 48 h (100 = growth as untreated, 0 = no growth, -100 = all killed)
Conditions in all cases: 10 µM
HCT-15 colon = tested on: HCT-15 colon
HT29 colon = tested on: HT29 colon
SNB-75 CNS = tested on: SNB-75 CNS
SNB-19 CNS = tested on: SNB-19 CNS
U251 CNS = tested on: U251 CNS
PC-3 prostate = tested on: PC-3 prostate
SK-MEL-5 melanoma = tested on: SK-MEL-5 melanoma
UACC-62 melanoma = tested on: UACC-62 melanoma
LOX IMVI melanoma = tested on: LOX IMVI melanoma
SK-MEL-28 melanoma = tested on: SK-MEL-28 melanoma

SMILES | growth (HCT-15 colon) | growth (HT29 colon) | growth (SNB-75 CNS) | growth (SNB-19 CNS) | growth (U251 CNS) | growth (PC-3 prostate) | growth (SK-MEL-5 melanoma) | growth (UACC-62 melanoma) | growth (LOX IMVI melanoma) | growth (SK-MEL-28 melanoma)
COc1ccc(Nc2ccnc(N3CCN(c4ccnc5cc(Cl)ccc45)CC3)n2)cc1 | 7.35% (active) | -6.34% (active) | -20.9% (active) | 28.7% | 8.61% (active) | 0.553% (active) | -55.1% (active) | -4.07% (active) | 4.18% (active) | 5.19% (active)
CC(C)C[C@H](NC(=O)CCn1ccc2ccccc2c1=O)B(O)O | 61.7% | 25.7% | 77.8% | 66.1% | 68.2% | 56% | 29.1% | 33.3% | 40.6% | 36.9%
N#Cc1c2c([nH]c(=O)c1C(N)=O)CCCCC2 | 105% | 105% | 104% | 99% | 98.3% | 103% | 95.8% | 88.3% | 101% | 106%
COc1cc(Cn2c(-c3ccccc3)c(Cl)c3c2-c2oncc2CC3)cc(OC)c1 | 80.8% | 56.1% | 94.8% | 85.3% | 37.3% | 60.8% | 109% | 55.4% | 73.8% | 92.3%
COc1ccc(C2C=C(c3ccc(Cl)c(Cl)c3)N=C3SC(C)=CN32)cc1OC (stereo not drawn) | 80.7% | 62.9% | 83.4% | 79.4% | 69.2% | 35.6% | 85.1% | 82.9% | 56.2% | 62.4%
O=NN(CCCl)C(=O)NCc1ccc(-c2ccc(CNC(=O)N(CCCl)N=O)cc2)cc1 | 98.7% | 96.9% | 82.7% | 84.6% | 70.3% | 86.7% | 94.2% | 86.2% | 72.2% | 104%
CN(C)c1ccc2cc(-c3cc4c(oc3=O)-c3ccccc3OC4O)c(=O)oc2c1 (stereo not drawn) | 7.71% (active) | 18.9% | 24% | 36.7% | 30% | -5.5% (active) | -34% (active) | 33.4% | -32.4% (active) | 64.5%
CCCCN(CCCC)c1ccc(C(=NC(C)CCCN(CC)CC)c2ccc(N(C)C)cc2)cc1 (stereo not drawn) | -79.8% (active) | -71.9% (active) | -34% (active) | -23% (active) | -79.9% (active) | -42.4% (active) | -99.6% (active) | -73.5% (active) | -96.7% (active) | -72.1% (active)
Cc1ccc(NS(=O)(=O)c2ccccc2)c(NS(=O)(=O)c2ccccc2)c1 | 104% | 102% | 90.5% | 95.2% | 98.6% | 94.6% | 104% | – | 94.5% | 116%
O=C(Nc1ccc(OCc2nnc(-c3ccccc3)o2)c(F)c1)Nc1ccc(Cl)c(Cl)c1 | 49.4% | 53% | 66.4% | 59.9% | 50.5% | 55.6% | 65.9% | 58% | 54.8% | 73%
Cn1cnc([N+](=O)[O-])c1/C=C1\Oc2ccc(Cl)cc2C1=O | 78.4% | 78.4% | 83.6% | 107% | 97.2% | 79.3% | 91.8% | 91.1% | 73% | 105%
COc1ccc(-c2cn[nH]c2-c2cc(OC)c(OC)c(OC)c2)cc1 | 10.8% | 3.22% (active) | 44.7% | 45.5% | 16.2% | 14.1% | -17.1% (active) | 38% | 27.3% | 43.6%
O=C(COCc1c(-c2ccccc2)no[n+]1[O-])Nc1nc(-c2ccc(Cl)cc2)cs1 | 103% | 105% | 98.6% | 107% | 103% | 95.7% | 95.6% | 99.6% | 95.8% | 111%
CCCN(CCC)CCCNC(=O)c1cc2c(-c3ccc(OC)c(OC)c3)nn(C)c2s1 | 24.7% | 56.5% | 22.7% | 35% | 9.87% (active) | 16.1% | -60.8% (active) | 14.1% | 10.2% | 37.6%
CCc1c(C)[nH]c(=O)c(C(N)=O)c1C#N | 95.4% | 96.6% | 99.9% | 90.1% | 99.4% | 99.4% | 103% | 88.4% | 109% | 114%
CCNC1(NC#N)CCCCC1 | 98.8% | 123% | 91.2% | 110% | 98.9% | 95% | 96.8% | 105% | 104% | 103%
O=C(Nc1cccc(F)c1)Nc1cccc(Cl)c1 | 82.9% | 90.9% | 89.1% | 99.9% | 90.5% | 65.5% | 91.5% | 77.1% | 106% | 98.9%
COc1ccc(C(C)=O)cc1N1C(=O)C2C(C1=O)C1(c3ccccc3)C(=O)C2(c2ccccc2)C(c2ccc(C)cc2)=C1c1ccc(C)cc1 (stereo not drawn) | 25.3% | 21.4% | 57.3% | 29.7% | 14.8% | 12.6% | -29.1% (active) | -70.9% (active) | 7.38% (active) | 37.6%
COc1ccc(-c2nc(NC(=O)CS(=O)(=O)c3ccc(F)cc3)sc2C)cc1 | 18.7% | 4.71% (active) | 79.6% | 86.8% | 47.8% | 44.1% | 35.9% | – | 51.6% | –
CCCOCC(O)CNCCN (stereo not drawn) | 98.2% | 102% | 93.4% | 102% | 95.5% | 83.4% | 106% | – | 104% | –
CCCCCC(CCC)COC(=O)c1ccc(OC)cc1 (stereo not drawn) | 99% | 101% | 89.2% | 112% | 96% | 84.1% | 104% | 104% | 94.5% | 110%
Cc1cnc(C=O)c2cccc([N+](=O)[O-])c12 | 70.7% | 79.1% | 69.6% | 99.2% | 91.9% | 79.9% | 95.5% | 103% | 72.1% | 111%
O=C(Nc1cccc(Cl)c1)Nc1cc2ncncc2cc1OCc1cccc(F)c1 | 0.775% (active) | 0.74% (active) | 21.1% | 22.9% | 6.99% (active) | 9.57% (active) | -88.5% (active) | -18.4% (active) | 21.4% | 20.9%
O=C(O)CNS(=O)(=O)c1ccc(OCCOc2ccc(S(=O)(=O)NCC(=O)O)cc2)cc1 | 96% | 98% | 97.2% | 106% | 99.9% | 96.5% | 97.4% | 102% | 96.8% | 106%
O=C1/C(=C/c2ccc(O)cc2O)N=C2SCCCN12 | 97.3% | 93.9% | 96.2% | 97% | 99.2% | 100% | 99.7% | 97.4% | 102% | 98.4%
COc1cc(-c2cc(-c3cc(OC)c(OC)c(OC)c3)nc3nc(N)[nH]c(=O)c23)ccc1Oc1ccnc2cc(Cl)ccc12 | 14.6% | 104% | -8.67% (active) | 59.4% | 23% | 25.9% | 27% | 49.8% | 27.8% | 56.9%
NC1CCC(Nc2nc(NCc3ccc(-c4ccco4)nc3)c3ncn(C4CCCC4)c3n2)CC1 (stereo not drawn) | 3.49% (active) | -21.9% (active) | -46.9% (active) | 14.2% | 5.19% (active) | -1.27% (active) | -6.6% (active) | – | -26.2% (active) | –
COc1ccc(-c2csc(-c3cc(Cl)cc(Cl)c3Cl)n2)cc1 | 89.2% | 101% | 91.6% | 103% | 93.3% | 95% | 29.2% | 63% | 83.1% | 107%

Reference: PubChem BioAssay (NCI)
